As usually defined, the inhibition is the change of the read-out against control, counted positive when it falls.

For one test, the target named is Solute carrier family 2, facilitated glucose transporter member 1 (Homo sapiens) (UniProt P11166). The test can be described thus: ST_JUDE_LEISH: Cytotoxicity at 2uM final concentration against transgenic Leishmania Mexicana promastigotes LmGLUT1 that are glucose transport deficient and complemented with the human glucose transporter GLUT1. Activity is measured by DNA content using SYBR green in vitro. Format: functional.
Solute carrier family 2, facilitated glucose transporter member 1 (Homo sapiens), sequence (P11166 whole entry): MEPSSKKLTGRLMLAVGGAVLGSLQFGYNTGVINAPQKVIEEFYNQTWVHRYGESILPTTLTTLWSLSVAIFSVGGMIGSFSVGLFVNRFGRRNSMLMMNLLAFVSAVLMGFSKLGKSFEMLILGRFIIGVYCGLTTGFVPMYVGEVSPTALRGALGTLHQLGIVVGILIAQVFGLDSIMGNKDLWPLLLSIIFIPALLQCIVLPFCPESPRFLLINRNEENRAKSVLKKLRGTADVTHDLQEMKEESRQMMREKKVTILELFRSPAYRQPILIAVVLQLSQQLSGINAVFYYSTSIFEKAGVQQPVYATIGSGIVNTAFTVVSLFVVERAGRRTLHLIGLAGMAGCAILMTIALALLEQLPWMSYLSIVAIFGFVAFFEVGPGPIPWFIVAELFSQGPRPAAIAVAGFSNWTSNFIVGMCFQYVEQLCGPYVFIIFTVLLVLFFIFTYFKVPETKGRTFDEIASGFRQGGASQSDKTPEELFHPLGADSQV
In the case of `COc1ccc(NC(=O)c2ccc(-c3cccc(OCc4ccccc4)c3)cc2)cc1N1CCN(C)CC1`, the inhibition is 1.72%.
For `CCCCc1ccc(CCNCCCCCCNCCc2ccc(O)c(O)c2)cc1`, the inhibition turned out to be 0.01%.
Take `Clc1cc(Br)ccc1-c1ccc(CNCC2CCNCC2)o1`: the inhibition is 0.75%.
For `COc1ccc2nc3cc(Cl)ccc3c(NCCCCN)c2c1`, the inhibition was 2.17%.
Still for that read-out and setting: in the case of `COc1ccccc1CCNc1nccc(N[C@@H](Cc2ccccc2)C(=O)NCc2cccs2)n1` it was 1.78%; in that of `COc1ccc(-c2cc3nc4c(c(NCCCn5ccnc5)n3n2)CCCC4)cc1`, 1.31%; in that of `COCCNCc1ccc(-c2ccc3c(Nc4ccc(Cl)cc4F)ccnc3c2)o1`, 2.75%.
With `O=C(Cc1c[nH]cn1)Nc1ccc(-c2ccc(-c3nc4cc(C(F)(F)F)ccc4[nH]3)s2)cc1`, the inhibition was -0.37%.
Same read-out and setting: in the case of `C=CC[C@H](C[C@H](O)[C@H](Cc1ccccc1)NC(=O)c1ccc(-n2cccn2)cc1)C(=O)NC1CCCCC1` it was 9.63%.
The same measure, in the same setting: in the case of `FC(F)(F)c1cccc(-c2cc(NCCCn3ccnc3)nc(-c3ccncc3)n2)c1` it was -3.57%; in that of `Cc1ccc(-c2ccc(Cl)cc2Oc2cnc(N)nc2N)o1`, 1.95%.
Still for that read-out and setting: the value for `Cc1cccc(-c2nc(Nc3ccncc3)c3ccc([N+](=O)[O-])cc3n2)n1` was 5.77%.
Turning to `COc1ccccc1NC(=O)CSc1nc2cccnc2n1-c1ccccc1OC`, the inhibition turned out to be 0.89%.
Still for that read-out and setting: the value for `Cc1cc(N2C(N)=NC(N)=NC2(C)C)ccc1Cl` was 0.08%; that for `C=C(C)COc1ccc(-c2n[nH]c(C(F)(F)F)c2-c2ccccc2OC)c(O)c1` was 8.67%; that for `COc1ccc(-c2cccc(NC(=O)c3cccc(Cl)c3)c2)cc1CN1CCCC1` was 7.71%.
The same measure, in the same setting: in the case of `c1ccc(Oc2ccc(Nc3ccnc4cc(-c5csc(CNCCN6CCOCC6)n5)ccc34)cc2)cc1` it was -1.32%; in that of `COc1ccc(CCNc2nc(N)c3cc(OC)c(OC)cc3n2)cc1`, 2.3%.
On the same count and under the same terms, the value for `COc1ccc(C=NN=c2cc[nH]c3ccccc23)c2ccccc12` was 2.52%.
Consider `CC(CCCCC(=O)Nc1ccc(CC(C)NCCc2cccc(Cl)c2)cc1)NCCc1cccc(Cl)c1` (stereo not given), for which the inhibition amounted to 0.84%.
On the same count and under the same terms, the value for `CCn1c(-c2nonc2N)nc2c(-c3cc4ccccc4s3)ncc(C(=O)N3CCC(N)C3)c21` (stereo not given) was 82.2%; that for `C=C1N(C)c2cc([N+](=O)[O-])c(N)cc2C1(C)C` was 0.68%; that for `c1cc2[nH]c(CCCCCc3nc4cc(C5=N[C@@H]6CCCC[C@@H]6N5)ccc4[nH]3)nc2cc1C1=N[C@@H]2CCCC[C@@H]2N1` was 3.32%.
For the molecule `Cc1cc(-c2cccc(CNC3CCN(C)CC3)c2)ccc1S(=O)(=O)NC1CCC1`, the inhibition stood at 2.28%.
On the same count and under the same terms, the value for `COCCNCc1ccc(-c2ccc(CNc3ccc4ncccc4c3)cc2)cc1` was 2%; that for `CCOC(=O)c1c(CCc2ccc(C(F)(F)F)cc2)nc2c(c1-c1ccc(C(=O)N[C@@H](C)c3ccncc3)cc1)C(=O)N1CCC[C@@H]21` was 2.81%; that for `Fc1ccc2[nH]c(-c3cccc(-c4ccc(CN5CCCCC5)cc4)c3)nc2c1` was 4.18%.
Turning to `CCN(CC)CCN(Cc1ccc(-c2ccc(C(F)(F)F)cc2)cc1)C(=O)c1c[nH]c2ccc(Br)cc12`, the inhibition was 1.48%.
The same measure, in the same setting: in the case of `N#Cc1ccc(N[C@@H](CC2CCCCC2)C(=O)N[C@@H]2CCCc3ccccc32)c2ccccc12` it was 0.46%; in that of `O=C(Nc1cccc(F)c1)c1ccc(C(=O)NC2CCN(CC3CCCCC3)CC2)cc1`, 1.87%.
The same measure, in the same setting: in the case of `CNC(=O)C1Cc2c([nH]c3cc(Cl)ccc23)C2(CCN(CCc3ccccc3)CC2)N1` (stereo not given) it was 0.42%; in that of `Cc1nc(C)c(-c2ccc(Oc3cc(Cl)cc(Cl)c3)cc2)c(O)c1Br`, 1.01%.
On to `Cc1cccc2nc(-c3cccc(-c4cccc(CNCCc5cccn5C)c4)c3)[nH]c12`, for which the inhibition amounted to 0.04%.
In the case of `C=CCOC(=O)N1CCC(CNCc2ccc(-c3cccc(-c4nc5cccc(C)c5[nH]4)c3)cc2)C1` (stereo not given), the inhibition was -0.46%.
On the same count and under the same terms, the value for `N#Cc1cccc(-c2nc(NCc3cccc(C(F)(F)F)c3)nn2-c2cccc(C(F)(F)F)c2)c1` was 1.68%; that for `Cc1cc(N(C)CCN(C)C)nc(Nc2ccc(Br)cc2)n1` was -0.17%; that for `Cc1cccc(C(=O)N2CCN(Cc3cccc(NC(=O)c4cccs4)c3)CC2)c1` was 7.96%.
`Cc1noc(C)c1-c1ccc(C(=C2CCCCCCC2)c2ccc(O)cc2)cc1`: the inhibition is -4.06%.
Regarding `CCCc1ccc(C2CCN(CCCCNC(=O)c3ccc(NC(=O)c4ccc(Cl)cc4)cc3)CC2)cc1`, the inhibition turned out to be 0.56%.
As to `CN1CCN(c2ccnc3ccc(NC(=O)Nc4cccc5ccccc45)cc23)CC1`, the inhibition was 1.43%.

The next test deals with Hexose transporter 1 (Plasmodium falciparum) (UniProt O97467). The test can be described thus: ST_JUDE_LEISH: Cytotoxicity at 2uM final concentration against transgenic Leishmania Mexicana promastigotes LmPfHT that are glucose transport deficient and complemented with the Plasmodium falciparum hexose transporter. Activity is measured by DNA content using SYBR green in vitro. Format: functional.
As to `COc1ccc(NC(=O)c2ccc(-c3cccc(OCc4ccccc4)c3)cc2)cc1N1CCN(C)CC1`, the inhibition is 0.6%.
As to `CCCCc1ccc(CCNCCCCCCNCCc2ccc(O)c(O)c2)cc1`, the inhibition was -0.03%.
The same measure, in the same setting: the value for `Clc1cc(Br)ccc1-c1ccc(CNCC2CCNCC2)o1` was -0.1%; that for `COc1ccc2nc3cc(Cl)ccc3c(NCCCCN)c2c1` was 1.49%.
On to `COc1ccccc1CCNc1nccc(N[C@@H](Cc2ccccc2)C(=O)NCc2cccs2)n1`, for which the inhibition stood at 1.77%.
Still for that read-out and setting: the value for `COc1ccc(-c2cc3nc4c(c(NCCCn5ccnc5)n3n2)CCCC4)cc1` was 1.92%; that for `COCCNCc1ccc(-c2ccc3c(Nc4ccc(Cl)cc4F)ccnc3c2)o1` was 2.3%.
On the same count and under the same terms, the value for `O=C(Cc1c[nH]cn1)Nc1ccc(-c2ccc(-c3nc4cc(C(F)(F)F)ccc4[nH]3)s2)cc1` was -0.36%; that for `C=CC[C@H](C[C@H](O)[C@H](Cc1ccccc1)NC(=O)c1ccc(-n2cccn2)cc1)C(=O)NC1CCCCC1` was 9.73%.
The same measure, in the same setting: in the case of `FC(F)(F)c1cccc(-c2cc(NCCCn3ccnc3)nc(-c3ccncc3)n2)c1` it was -1.14%.
On to `Cc1ccc(-c2ccc(Cl)cc2Oc2cnc(N)nc2N)o1`, for which the inhibition worked out at 2.44%.
Turning to `Cc1cccc(-c2nc(Nc3ccncc3)c3ccc([N+](=O)[O-])cc3n2)n1`, the inhibition was determined as 7.55%.
Regarding `COc1ccccc1NC(=O)CSc1nc2cccnc2n1-c1ccccc1OC`, the inhibition stood at 2.24%.
For the molecule `Cc1cc(N2C(N)=NC(N)=NC2(C)C)ccc1Cl`, the inhibition was -0.81%.
For the molecule `C=C(C)COc1ccc(-c2n[nH]c(C(F)(F)F)c2-c2ccccc2OC)c(O)c1`, the inhibition was 6.88%.
Consider `COc1ccc(-c2cccc(NC(=O)c3cccc(Cl)c3)c2)cc1CN1CCCC1`, for which the inhibition was 5.81%.
Still for that read-out and setting: the value for `c1ccc(Oc2ccc(Nc3ccnc4cc(-c5csc(CNCCN6CCOCC6)n5)ccc34)cc2)cc1` was 1.23%.
Still for that read-out and setting: in the case of `COc1ccc(CCNc2nc(N)c3cc(OC)c(OC)cc3n2)cc1` it was 3.91%; in that of `COc1ccc(C=NN=c2cc[nH]c3ccccc23)c2ccccc12`, 7.49%.
`CC(CCCCC(=O)Nc1ccc(CC(C)NCCc2cccc(Cl)c2)cc1)NCCc1cccc(Cl)c1` (stereo not given): the inhibition was 2.45%.
Same read-out and setting: the value for `CCn1c(-c2nonc2N)nc2c(-c3cc4ccccc4s3)ncc(C(=O)N3CCC(N)C3)c21` (stereo not given) was 98.3%; that for `C=C1N(C)c2cc([N+](=O)[O-])c(N)cc2C1(C)C` was -0.1%; that for `c1cc2[nH]c(CCCCCc3nc4cc(C5=N[C@@H]6CCCC[C@@H]6N5)ccc4[nH]3)nc2cc1C1=N[C@@H]2CCCC[C@@H]2N1` was 2.96%.
In the case of `Cc1cc(-c2cccc(CNC3CCN(C)CC3)c2)ccc1S(=O)(=O)NC1CCC1`, the inhibition turned out to be 1.62%.
As for `COCCNCc1ccc(-c2ccc(CNc3ccc4ncccc4c3)cc2)cc1`, the inhibition came out at 4.18%.
Regarding `CCOC(=O)c1c(CCc2ccc(C(F)(F)F)cc2)nc2c(c1-c1ccc(C(=O)N[C@@H](C)c3ccncc3)cc1)C(=O)N1CCC[C@@H]21`, the inhibition stood at 1.31%.
Take `Fc1ccc2[nH]c(-c3cccc(-c4ccc(CN5CCCCC5)cc4)c3)nc2c1`: the inhibition amounted to 3.6%.
The same measure, in the same setting: in the case of `CCN(CC)CCN(Cc1ccc(-c2ccc(C(F)(F)F)cc2)cc1)C(=O)c1c[nH]c2ccc(Br)cc12` it was 1.01%; in that of `N#Cc1ccc(N[C@@H](CC2CCCCC2)C(=O)N[C@@H]2CCCc3ccccc32)c2ccccc12`, 1.88%; in that of `O=C(Nc1cccc(F)c1)c1ccc(C(=O)NC2CCN(CC3CCCCC3)CC2)cc1`, 5.33%.
The same measure, in the same setting: in the case of `CNC(=O)C1Cc2c([nH]c3cc(Cl)ccc23)C2(CCN(CCc3ccccc3)CC2)N1` (stereo not given) it was 1.39%; in that of `Cc1nc(C)c(-c2ccc(Oc3cc(Cl)cc(Cl)c3)cc2)c(O)c1Br`, 2.38%; in that of `Cc1cccc2nc(-c3cccc(-c4cccc(CNCCc5cccn5C)c4)c3)[nH]c12`, 2.29%.
On to `C=CCOC(=O)N1CCC(CNCc2ccc(-c3cccc(-c4nc5cccc(C)c5[nH]4)c3)cc2)C1` (stereo not given), for which the inhibition is -0.4%.
Consider `N#Cc1cccc(-c2nc(NCc3cccc(C(F)(F)F)c3)nn2-c2cccc(C(F)(F)F)c2)c1`, for which the inhibition was -0.35%.
The same measure, in the same setting: the value for `Cc1cc(N(C)CCN(C)C)nc(Nc2ccc(Br)cc2)n1` was 3.61%; that for `Cc1cccc(C(=O)N2CCN(Cc3cccc(NC(=O)c4cccs4)c3)CC2)c1` was 9.38%.
On the same count and under the same terms, in the case of `Cc1noc(C)c1-c1ccc(C(=C2CCCCCCC2)c2ccc(O)cc2)cc1` it was -2.9%; in that of `CCCc1ccc(C2CCN(CCCCNC(=O)c3ccc(NC(=O)c4ccc(Cl)cc4)cc3)CC2)cc1`, -1%; in that of `CN1CCN(c2ccnc3ccc(NC(=O)Nc4cccc5ccccc45)cc23)CC1`, -0.09%.
